Our source for the binding signal values is article PMC8384837, “Expanding the binding specificity for RNA recognition by a PUF domain”.

Assay in all cases: yeast three-hybrid, YBZ-1, SC-Leu-His + 0.5 mM 3-AT, 4 days
Holding throughout (details): tags: N-Gal4 AD-HA kept; label: inside an RPR1-promoter hybrid RNA with tandem MS2 sites; ssRNA

One assay concerns the target PUM1 PUF domain R1-NFH (Homo sapiens, UniProt Q14671 828-1176, S863N;R864F;Q867H). Put shortly:
(§1)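 Matching RNA elements and Pumilio-1 PUF domain libraries, randomized at the three base-contacting residues of every repeat, were co-expressed from a centromeric plasmid in strain YBZ-1 (LexA–MS2 coat fusion, HIS3 reporter). The repeat regions were PCR-amplified and Illumina-sequenced from cells grown four days on SC-Leu (input) or SC-Leu-His + 0.5 mM 3-AT (selection). The interaction score is the log change in variant frequency from input to selection. It is computed in log2, with a pseudocount of 1 for absent variants.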

A further assay deals with PUM1 PUF domain R1-YIR (Homo sapiens, UniProt Q14671 828-1176, S863Y;R864I;Q867R). Put shortly:
as §1

Another assay concerns the target PUM1 PUF domain R7-RMR (Homo sapiens, UniProt Q14671 828-1176, S1079R;N1080M;E1083R). Put shortly:
as §1

A further assay concerns the target PUM1 PUF domain R4-ANG (Homo sapiens, UniProt Q14671 828-1176, N971A;H972N;Q975G). The procedure, abridged:
as §1

Another assay concerns the target PUM1 PUF domain R4-GYV (Homo sapiens, UniProt Q14671 828-1176, N971G;H972Y;Q975V). Put shortly:
as §1

In the next assay the target is PUM1 PUF domain R3-GCR (Homo sapiens, UniProt Q14671 828-1176, C935G;R936C;Q939R). Put shortly:
as §1

The target in another assay is PUM1 PUF domain R3-RNG (Homo sapiens, UniProt Q14671 828-1176, C935R;R936N;Q939G). Put shortly: as §1
The target in the next assay is PUM1 PUF domain R5-RFS (Homo sapiens, UniProt Q14671 828-1176, C1007R;R1008F;Q1011S). Put shortly:
as §1

The target of another assay is T1, PUM1 PUF domain R6-KWV (Homo sapiens, UniProt Q14671 828-1176, N1043K;Y1044W;Q1047V).
T1 sequence: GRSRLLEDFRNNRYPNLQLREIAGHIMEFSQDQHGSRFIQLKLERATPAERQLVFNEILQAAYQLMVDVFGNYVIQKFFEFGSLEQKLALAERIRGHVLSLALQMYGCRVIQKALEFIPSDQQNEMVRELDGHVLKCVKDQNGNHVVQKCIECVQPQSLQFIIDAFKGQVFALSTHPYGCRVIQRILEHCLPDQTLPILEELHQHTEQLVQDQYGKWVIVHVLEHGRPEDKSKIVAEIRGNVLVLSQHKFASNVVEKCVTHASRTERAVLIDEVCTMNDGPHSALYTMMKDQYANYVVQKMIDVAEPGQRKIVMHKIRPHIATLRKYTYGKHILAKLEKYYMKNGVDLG
The procedure, abridged:
as §1

Another assay has as its target T2, PUM1 PUF domain R6-HFT (Homo sapiens, UniProt Q14671 828-1176, N1043H;Y1044F;Q1047T).
T2 sequence: T1 sequence with K216H, W217F, V220T
Put shortly:
as §1

For a further assay, the target named is T3, PUM1 PUF domain R6-SFC (Homo sapiens, UniProt Q14671 828-1176, N1043S;Y1044F;Q1047C).
T3 sequence: T1 sequence with K216S, W217F, V220C
Put shortly:
as §1

The target of a further assay is PUM1 PUF domain R8-RHQ (Homo sapiens, UniProt Q14671 828-1176, N1122R;Y1123H). The procedure, abridged: as §1
A further assay deals with PUM1 PUF domain R8-LHK (Homo sapiens, UniProt Q14671 828-1176, N1122L;Y1123H;Q1126K). Put shortly:
as §1

The target of another assay is PUM1 PUF domain R5-FHG (Homo sapiens, UniProt Q14671 828-1176, C1007F;R1008H;Q1011G). Put shortly:
as §1

The next assay addresses PUM1 PUF domain R5-RNA (Homo sapiens, UniProt Q14671 828-1176, C1007R;R1008N;Q1011A). Put shortly: as §1
The next assay deals with PUM1 PUF domain R5-RQE (Homo sapiens, UniProt Q14671 828-1176, C1007R;R1008Q;Q1011E). The procedure, abridged:
as §1

The target in the next assay is PUM1 PUF domain R1-SGD (Homo sapiens, UniProt Q14671 828-1176, R864G;Q867D). Put shortly: as §1
The next assay has as its target PUM1 PUF domain R7-RTC (Homo sapiens, UniProt Q14671 828-1176, S1079R;N1080T;E1083C). Put shortly:
as §1

A further assay deals with PUM1 PUF domain R1-KQR (Homo sapiens, UniProt Q14671 828-1176, S863K;R864Q;Q867R). Put shortly: as §1
The next assay has as its target PUM1 PUF domain R5-FNS (Homo sapiens, UniProt Q14671 828-1176, C1007F;R1008N;Q1011S). The procedure, abridged:
as §1

Positions count from the first letter of the chain named.

For “GGCUAGAACUAGUGGAUCCCCCGGCGCCCGGCGGCUCGAGCCCGGGUAAGUGUAAAUUGUCUGCAUGCCGCCGGGCGCCAUGCCUGCAGGUCGACUCUAGAAAACAUG”, the figures for the binding signal in the assay with PUM1 PUF domain R1-NFH and with PUM1 PUF domain R1-YIR were 3.4 log2 enrichment (interaction score) and 4.41 log2 enrichment (interaction score), respectively.

As for “GGCUAGAACUAGUGGAUCCCCCGGCGCCCGGCGGCUCGAGCCCGGGUAAGUCUAAAUAGUCUGCAUGCCGCCGGGCGCCAUGCCUGCAGGUCGACUCUAGAAAACAUG”, the binding signal with PUM1 PUF domain R7-RMR was 2.46 log2 enrichment (interaction score).

Consider “GGCUAGAACUAGUGGAUCCCCCGGCGCCCGGCGGCUCGAGCCCGGGUAAGUGUAUAUAGUCUGCAUGCCGCCGGGCGCCAUGCCUGCAGGUCGACUCUAGAAAACAUG”, for which the binding signal in the assay with PUM1 PUF domain R4-ANG is 2.57 log2 enrichment (interaction score).

As for “GGCUAGAACUAGUGGAUCCCCCGGCGCCCGGCGGCUCGAGCCCGGGUAAGUGUACAUAGUCUGCAUGCCGCCGGGCGCCAUGCCUGCAGGUCGACUCUAGAAAACAUG”, the figures for the binding signal with PUM1 PUF domain R4-GYV and in the assay with PUM1 PUF domain R4-ANG were 7.46 log2 enrichment (interaction score) and 3.65 log2 enrichment (interaction score), respectively.

“GGCUAGAACUAGUGGAUCCCCCGGCGCCCGGCGGCUCGAGCCCGGGUAAGUGUAAUUAGUCUGCAUGCCGCCGGGCGCCAUGCCUGCAGGUCGACUCUAGAAAACAUG”: the binding signal with PUM1 PUF domain R3-GCR was 2.22 log2 enrichment (interaction score); with PUM1 PUF domain R3-RNG, 3.75 log2 enrichment (interaction score).

For the sequence “GGCUAGAACUAGUGGAUCCCCCGGCGCCCGGCGGCUCGAGCCCGGGUAAGUGUAAAUAGUCUGCAUGCCGCCGGGCGCCAUGCCUGCAGGUCGACUCUAGAAAACAUG”, the binding signal was 2.61 log2 enrichment (interaction score) with PUM1 PUF domain R5-RFS; 3.77 log2 enrichment (interaction score) with PUM1 PUF domain R1-YIR; 6.02 log2 enrichment (interaction score) in the assay with PUM1 PUF domain R6-KWV; 3.78 log2 enrichment (interaction score) with PUM1 PUF domain R6-HFT; 4.7 log2 enrichment (interaction score) with PUM1 PUF domain R6-SFC; 0.62 log2 enrichment (interaction score) with PUM1 PUF domain R3-GCR. Besides, the binding signal with PUM1 PUF domain R4-ANG was 0.25 log2 enrichment (interaction score); with PUM1 PUF domain R8-RHQ, 3.7 log2 enrichment (interaction score).

On to “GGCUAGAACUAGUGGAUCCCCCGGCGCCCGGCGGCUCGAGCCCGGGUAAGCGUAAAUAGUCUGCAUGCCGCCGGGCGCCAUGCCUGCAGGUCGACUCUAGAAAACAUG”, for which the results for the binding signal with PUM1 PUF domain R8-LHK and with PUM1 PUF domain R8-RHQ were 3.29 log2 enrichment (interaction score) and 5.53 log2 enrichment (interaction score), respectively.

With “GGCUAGAACUAGUGGAUCCCCCGGCGCCCGGCGGCUCGAGCCCGGGUAAGUGUAAGUAGUCUGCAUGCCGCCGGGCGCCAUGCCUGCAGGUCGACUCUAGAAAACAUG”, the binding signal with PUM1 PUF domain R3-GCR is 3.87 log2 enrichment (interaction score).

With “GGCUAGAACUAGUGGAUCCCCCGGCGCCCGGCGGCUCGAGCCCGGGUAAGUGUCAAUAGUCUGCAUGCCGCCGGGCGCCAUGCCUGCAGGUCGACUCUAGAAAACAUG”, the binding signal with PUM1 PUF domain R5-RFS was 5.34 log2 enrichment (interaction score); with PUM1 PUF domain R5-FHG, 2.68 log2 enrichment (interaction score); in the assay with PUM1 PUF domain R5-RNA it was 2.56 log2 enrichment (interaction score); with PUM1 PUF domain R5-RQE, 3.37 log2 enrichment (interaction score).

As to “GGCUAGAACUAGUGGAUCCCCCGGCGCCCGGCGGCUCGAGCCCGGGUAAGUGUAAAUGGUCUGCAUGCCGCCGGGCGCCAUGCCUGCAGGUCGACUCUAGAAAACAUG”, the binding signal with PUM1 PUF domain R1-SGD is 5.76 log2 enrichment (interaction score).

With “GGCUAGAACUAGUGGAUCCCCCGGCGCCCGGCGGCUCGAGCCCGGGUAAGUGUGAAUAGUCUGCAUGCCGCCGGGCGCCAUGCCUGCAGGUCGACUCUAGAAAACAUG”, the binding signal with PUM1 PUF domain R5-RFS is 1.78 log2 enrichment (interaction score).

For the sequence “GGCUAGAACUAGUGGAUCCCCCGGCGCCCGGCGGCUCGAGCCCGGGUAAGUUUAAAUAGUCUGCAUGCCGCCGGGCGCCAUGCCUGCAGGUCGACUCUAGAAAACAUG”, the binding signal is 4.78 log2 enrichment (interaction score) in the assay with PUM1 PUF domain R7-RMR and 3.51 log2 enrichment (interaction score) with PUM1 PUF domain R7-RTC.

For “GGCUAGAACUAGUGGAUCCCCCGGCGCCCGGCGGCUCGAGCCCGGGUAAGUGUAAAUCGUCUGCAUGCCGCCGGGCGCCAUGCCUGCAGGUCGACUCUAGAAAACAUG”, the binding signal with PUM1 PUF domain R1-KQR was 5.28 log2 enrichment (interaction score); with PUM1 PUF domain R1-YIR it was 6.92 log2 enrichment (interaction score).

As to “GGCUAGAACUAGUGGAUCCCCCGGCGCCCGGCGGCUCGAGCCCGGGUAAGUGUUAAUAGUCUGCAUGCCGCCGGGCGCCAUGCCUGCAGGUCGACUCUAGAAAACAUG”, the binding signal with PUM1 PUF domain R5-RFS was 5.12 log2 enrichment (interaction score); with PUM1 PUF domain R5-FHG, 3.39 log2 enrichment (interaction score); with PUM1 PUF domain R5-FNS, 3.5 log2 enrichment (interaction score); in the assay with PUM1 PUF domain R5-RNA, 2.33 log2 enrichment (interaction score).
